From paper PMC5700166

Columns and labels:
Assay in all cases: protein-binding microarray (PBM); PBM: ~300 nM protein, 6 mM HEPES pH 7.8, 80 mM KCl, 0.5 mM EDTA, 0.5 mM EGTA, 6% glycerol, 35 ng/ul poly-dIdC, 1% milk, 1 h, room temperature; Ap Aiptasia and Nv Nematostella (sea anemones) / Co Capsaspora / Aq Amphimedon (sponge) / Dm Drosophila / Hu human; RHD is the Rel homology domain; high values mean tight binding
Conditions in all cases: dsDNA, one strand shown
GST-Ap-NF-kB RHD = target: T1, GST-Ap-NF-kB RHD (Exaiptasia pallida (Aiptasia), UniProt A0A913YAJ5 2-422)
T1 sequence: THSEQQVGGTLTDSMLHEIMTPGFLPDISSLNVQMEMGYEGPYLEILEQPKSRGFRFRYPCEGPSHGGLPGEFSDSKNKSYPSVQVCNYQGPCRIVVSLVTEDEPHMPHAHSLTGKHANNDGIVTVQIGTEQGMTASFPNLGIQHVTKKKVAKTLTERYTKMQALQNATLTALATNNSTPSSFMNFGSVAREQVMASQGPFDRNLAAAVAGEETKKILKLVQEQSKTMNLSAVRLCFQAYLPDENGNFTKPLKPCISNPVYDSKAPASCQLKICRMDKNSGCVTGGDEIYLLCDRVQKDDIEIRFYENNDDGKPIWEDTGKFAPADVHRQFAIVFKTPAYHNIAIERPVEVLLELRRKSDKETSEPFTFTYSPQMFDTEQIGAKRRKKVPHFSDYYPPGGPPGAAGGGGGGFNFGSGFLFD

[1] = target: T2, GST-Nv-NF-kB (Cys allele) (Nematostella vectensis, UniProt E5G601 2-411)
T2 sequence: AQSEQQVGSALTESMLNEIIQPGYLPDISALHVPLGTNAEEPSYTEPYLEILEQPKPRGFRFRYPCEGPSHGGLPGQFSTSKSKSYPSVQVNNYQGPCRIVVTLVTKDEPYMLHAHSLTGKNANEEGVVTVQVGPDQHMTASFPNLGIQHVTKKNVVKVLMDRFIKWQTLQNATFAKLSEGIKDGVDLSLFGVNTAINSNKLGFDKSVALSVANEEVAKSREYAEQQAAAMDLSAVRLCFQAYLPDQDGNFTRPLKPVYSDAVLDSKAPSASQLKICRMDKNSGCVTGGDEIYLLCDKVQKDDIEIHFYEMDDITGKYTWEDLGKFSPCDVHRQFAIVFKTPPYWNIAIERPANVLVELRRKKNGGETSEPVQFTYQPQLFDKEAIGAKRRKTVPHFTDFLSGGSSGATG

GST-Co-NF-kB = target: T3, GST-Co-NF-kB (Capsaspora owczarzaki, UniProt F1ARL5 200-546)
T3 sequence: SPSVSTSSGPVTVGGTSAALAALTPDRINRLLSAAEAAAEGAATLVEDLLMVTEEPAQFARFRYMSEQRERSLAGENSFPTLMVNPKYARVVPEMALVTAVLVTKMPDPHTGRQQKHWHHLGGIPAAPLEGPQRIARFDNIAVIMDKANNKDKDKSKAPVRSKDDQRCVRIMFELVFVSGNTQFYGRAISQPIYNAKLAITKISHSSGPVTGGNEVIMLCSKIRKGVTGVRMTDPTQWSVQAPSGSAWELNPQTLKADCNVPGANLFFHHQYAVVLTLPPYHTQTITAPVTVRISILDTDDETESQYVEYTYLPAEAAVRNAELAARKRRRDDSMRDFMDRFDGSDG

GST-Dm-Relish = target: T4, GST-Dm-Relish (Drosophila melanogaster, UniProt Q94527 99-473)
T4 sequence: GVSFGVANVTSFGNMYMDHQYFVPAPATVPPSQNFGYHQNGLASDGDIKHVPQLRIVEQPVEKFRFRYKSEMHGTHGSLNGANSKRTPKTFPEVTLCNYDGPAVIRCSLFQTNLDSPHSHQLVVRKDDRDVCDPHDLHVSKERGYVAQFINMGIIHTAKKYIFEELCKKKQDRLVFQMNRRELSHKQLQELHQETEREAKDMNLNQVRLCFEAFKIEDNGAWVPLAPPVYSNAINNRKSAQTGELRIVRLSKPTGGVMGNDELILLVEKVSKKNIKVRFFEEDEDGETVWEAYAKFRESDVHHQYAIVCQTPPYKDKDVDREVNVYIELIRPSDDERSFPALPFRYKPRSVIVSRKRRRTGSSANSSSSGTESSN

GST-Aq-NF-kB = target: T5, GST-Aq-NF-kB (Amphimedon queenslandica, UniProt A9Y5G7 2-389)
T5 sequence: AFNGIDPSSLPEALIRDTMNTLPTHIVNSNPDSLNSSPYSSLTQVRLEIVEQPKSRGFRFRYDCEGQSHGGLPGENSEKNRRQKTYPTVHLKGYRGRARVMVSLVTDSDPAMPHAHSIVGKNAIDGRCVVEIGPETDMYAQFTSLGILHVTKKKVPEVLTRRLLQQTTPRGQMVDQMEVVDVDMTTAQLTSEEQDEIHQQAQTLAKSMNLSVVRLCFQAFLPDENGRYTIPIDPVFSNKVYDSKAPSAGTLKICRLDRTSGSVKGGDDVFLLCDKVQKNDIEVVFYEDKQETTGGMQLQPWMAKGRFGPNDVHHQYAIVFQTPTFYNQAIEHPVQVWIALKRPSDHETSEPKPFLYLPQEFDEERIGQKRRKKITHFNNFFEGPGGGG

Row | Sequence | binding signal (GST-Ap-NF-kB RHD) [z-score] | binding signal [1] [z-score] | binding signal (GST-Co-NF-kB) [z-score] | binding signal (GST-Dm-Relish) [z-score] | binding signal (GST-Aq-NF-kB) [z-score]
1 | CCGATTAACATCAAATTTCCCGCTGATGTTAATCGGGTCTTGATTCGCTTGACGCTGCTG | 3.85 | 5.17 | 4.99 | 2.88 | 5.22
2 | CCGATTAACATCAGGGACACCCCTGATGTTAATCGGGTCTTGATTCGCTTGACGCTGCTG | 6.11 | 4.44 | 3.39 | 7.09 | 6.84
3 | CCGATTAACATCAGGGAAAGAAATGATGTTAATCGGGTCTTGATTCGCTTGACGCTGCTG | 1.61 | 3.74 | 4.91 | 1.72 | 3.72
4 | CCGATTAACATCAGGGGTTTCCATGATGTTAATCGGGTCTTGATTCGCTTGACGCTGCTG | 5.75 | 5.04 | 1.21 | 8.15 | 5.61
5 | CCGATTAACATCAACCACCCCCTTGATGTTAATCGGGTCTTGATTCGCTTGACGCTGCTG | 3.52 | 3.02 | 2.25 | 2.48 | 3.83
6 | CCGATTAACATCACTTCCCCCCATGATGTTAATCGGGTCTTGATTCGCTTGACGCTGCTG | 4.7 | 4.18 | 8.31 | 3.34 | 3.86
7 | CCGATTAACATCAAGGGGTCCCCTGATGTTAATCGGGTCTTGATTCGCTTGACGCTGCTG | 5.55 | 3.3 | 1.66 | 6.15 | 4.02
8 | CCGATTAACATCAGGGATACCCCTGATGTTAATCGGGTCTTGATTCGCTTGACGCTGCTG | 6.66 | 5.69 | 4 | 7.22 | 6.98
9 | CCGATTAACATCACCGCCCCACGTGATGTTAATCGGGTCTTGATTCGCTTGACGCTGCTG | 1.95 | 1.73 | 1.4 | 1.95 | 1.28
10 | CCGATTAACATCAGGGAGCCCCCTGATGTTAATCGGGTCTTGATTCGCTTGACGCTGCTG | 8.32 | 4.79 | 2.5 | 9.12 | 7.55
11 | CCGATTAACATCAGGGGGAGTGATGATGTTAATCGGGTCTTGATTCGCTTGACGCTGCTG | 5.05 | 3.63 | 3.71 | 1.66 | 3.44
12 | CCGATTAACATCAAGGGGGGTGGTGATGTTAATCGGGTCTTGATTCGCTTGACGCTGCTG | 3.51 | 3.67 | 3.06 | 4.12 | 4.15
13 | CCGATTAACATCAGAAGTTCCCATGATGTTAATCGGGTCTTGATTCGCTTGACGCTGCTG | 2.2 | 2.3 | 2.44 | 3.27 | 2.82
14 | CCGATTAACATCACCACTTTCCCTGATGTTAATCGGGTCTTGATTCGCTTGACGCTGCTG | 3.21 | 4.07 | 3.94 | 1.32 | 3.11
15 | CCGATTAACATCACGGGACCCCCTGATGTTAATCGGGTCTTGATTCGCTTGACGCTGCTG | 6.47 | 3.01 | 1.75 | 6.84 | 3.7
16 | CCGATTAACATCACCCCTCCCCATGATGTTAATCGGGTCTTGATTCGCTTGACGCTGCTG | 3.7 | 2.55 | 3.58 | 3.67 | 2.92
17 | CCGATTAACATCAGGGGGGGTCATGATGTTAATCGGGTCTTGATTCGCTTGACGCTGCTG | 3.99 | 2.96 | 3.31 | 3.85 | 3.54
18 | CCGATTAACATCAGGGTATTTACTGATGTTAATCGGGTCTTGATTCGCTTGACGCTGCTG | 3.45 | 5.05 | 1.4 | 7.1 | 6.01
19 | CCGATTAACATCAGGGGCGGGAATGATGTTAATCGGGTCTTGATTCGCTTGACGCTGCTG | 2.87 | 3.85 | 3.85 | 2.49 | 4.18
20 | CCGATTAACATCATCCCCGTGTCTGATGTTAATCGGGTCTTGATTCGCTTGACGCTGCTG | 2.75 | 3.34 | 4.49 | 2.12 | 3.87
21 | CCGATTAACATCAAACACCCCCCTGATGTTAATCGGGTCTTGATTCGCTTGACGCTGCTG | 4.89 | 4.54 | 4.93 | 5.5 | 5.86
22 | CCGATTAACATCACGGGGAGTCCTGATGTTAATCGGGTCTTGATTCGCTTGACGCTGCTG | 7.06 | 3.95 | 4.24 | 8.09 | 5.02
23 | CCGATTAACATCAGGGGGTCTACTGATGTTAATCGGGTCTTGATTCGCTTGACGCTGCTG | 4.22 | 2.44 | 1.58 | 7.11 | 4.4
24 | CCGATTAACATCACGGGGGGTAATGATGTTAATCGGGTCTTGATTCGCTTGACGCTGCTG | 4.02 | 2.73 | 6.28 | 3.64 | 3.77
25 | CCGATTAACATCAGATGTCCCCCTGATGTTAATCGGGTCTTGATTCGCTTGACGCTGCTG | 6.05 | 5.16 | 5.82 | 2.8 | 4.73
